Bioassay records deposited in PubChem by PCMD.
FXIa inh: blocks human coagulation factor XIa activity. P03951. purified human FXIa, fluorogenic AMC substrate cleavage. inhibition, % at 10 µM. 33,000 tested, 0.3% active. AID 687;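 active = inhibition above 40% in the primary screen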;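 also: 0% = enzyme without compound and 100% = blank wells lacking enzyme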
FXIIa single: blocks human coagulation factor XIIa activity. 33,000 tested, 0.2% active. AID 701. purified human FXIIa, AMC substrate fluorescence, 2 h. inhibition, % at 10 µM. P00748; in the data active = inhibition above about 30%;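 also: 0% = enzyme with vehicle only and 100% = no enzyme blank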
* marks the source's active call; other numbers are inactive results. This is one part of a sample in which hits are shown more often than they occur.

SMILES	FXIa inh	FXIIa single
c1ccc2cc3cc4ccccc4cc3cc2c1	5.1	-0.7
CNCCCc1ccccc1	40.6*	3.1
COc1ccc(CCC(C)NCCc2ccccc2)cc1 (stereo unspecified)	-8.6	10.3
